45 molecules from PubChem BioAssay can be followed below.

The target in this assay is Pantothenate synthetase (Mycobacterium tuberculosis (strain ATCC 25618 / H37Rv)) (UniProt P9WIL5). Description: Coupled enzyme confirmation of inhibitors against recombinant Mtb PanC (AID 375).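 Note: 0% = full reaction with vehicle and 100% = no enzyme background.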 The note with it: coupled enzyme assay; at 10 µM, stronger effect = higher value.

Activity calls are given as the source filed them. The rule behind the calls is not given here.

Sequence of Pantothenate synthetase (Mycobacterium tuberculosis (strain ATCC 25618 / H37Rv)) (P9WIL5 whole entry, looked up): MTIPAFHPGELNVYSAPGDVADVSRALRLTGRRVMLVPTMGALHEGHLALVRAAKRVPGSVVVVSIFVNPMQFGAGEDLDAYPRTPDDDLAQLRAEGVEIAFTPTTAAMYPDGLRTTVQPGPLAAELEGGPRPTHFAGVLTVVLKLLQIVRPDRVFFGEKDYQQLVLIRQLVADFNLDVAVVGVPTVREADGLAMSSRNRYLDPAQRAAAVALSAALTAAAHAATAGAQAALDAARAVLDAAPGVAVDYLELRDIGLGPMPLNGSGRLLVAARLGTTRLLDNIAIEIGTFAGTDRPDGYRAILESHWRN

The inhibition is the change of the read-out against control, counted positive when it falls. Turning to `C=CCn1c(COc2cccc(C)c2)nnc1SCC(=O)NC(=O)NCc1ccco1`, the inhibition was 0% (inactive). With `O=c1oc2ccccc2c2nccnc12` the figure was 0% (inactive). With `CCOc1ccccc1NC(=O)NC1CCN(CC(=O)Nc2ccc3c(c2)OCCO3)CC1` the figure was 0% (inactive); with `O=c1[nH]c(=O)n(C2CCCCCC2)c(O)c1C=NCc1ccc(F)cc1`, 4% (inactive). With `O=C(NCC1CCCO1)C1CC(c2ccc(Cl)c(Cl)c2)=NO1` (stereo not given) the figure was 0% (inactive); with `O=C(NC1CCCC1)C(c1cccs1)N(C(=O)c1ccno1)c1ccccc1` (stereo not given), 9% (inactive). As to `Cc1ccc(-c2noc(-c3ccccc3C(=O)NCC3CCCO3)n2)cc1` (stereo not given), the inhibition was 6% (inactive). With `O=C(CN1C(=O)COc2ccccc21)NCCCN1CCc2ccccc2C1` the figure was 0% (inactive).

On to `Cc1[nH]c2ccccc2c(=O)c1CN1CCCCC1`, for which the inhibition was 0% (inactive). With `CC(C)c1ccc(-c2nc(N3CCOCC3)[nH]c(=O)c2C#N)cc1` the figure was 7% (inactive); with `Cc1[nH]nc2c1C1(CCN(C(=O)c3ccccc3)CC1)C(C#N)=C(N)O2`, 0% (inactive).

As to `CCOC(=O)N1CCC(NC(=O)c2cc(C(=O)NC3CCCC3)ccc2CO)CC1`, the inhibition was 1% (inactive). With `COc1ccc(-c2n[nH]c(C)c2-c2ccc(Cl)cc2)c(O)c1OC` the figure was 0% (inactive); with `O=C(NCCN1CCOCC1)c1csc2c1CCCC2`, 0% (inactive).

Consider `O=c1cc(C(F)F)oc2c1ccc1ccccc12`, for which the inhibition is 0% (inactive). With `CCn1c(=N)n(CC(O)c2ccco2)c2ccccc21` (stereo not given) the figure was 0% (inactive). Turning to `O=C(OCc1ccccc1F)c1ccc2c(c1)OCCO2`, the inhibition is 3% (inactive). With `CC(C)CC1NC2(C(=O)N(C)c3ccccc32)C2C(=O)N(C(C)C)C(=O)C12` (stereo not given) the figure was 0% (inactive); with `COc1ccccc1NC(=O)N(Cc1ccco1)Cc1cc2c(C)ccc(C)c2[nH]c1=O`, 0% (inactive); with `Cc1noc(/C=C/N(C)C)c1S(=O)(=O)N1CCc2ccccc21`, 0% (inactive). With `O=C(COC(=O)c1cccc(S(=O)(=O)N2CCc3ccccc32)c1)NC1CCS(=O)(=O)C1` (stereo not given) the figure was 0% (inactive); with `CC1Cc2ccccc2N1C(=O)CSc1nnc2n1C(C)(C)Cc1ccccc1-2` (stereo not given), 0% (inactive); with `CCOC(=O)c1sc(=NC(=O)c2ccc(OC)c(OC)c2)n(C)c1C`, 2% (inactive). For the molecule `CCOCCCN(Cc1cc2cc(C)cc(C)c2[nH]c1=O)C(=O)N(CC)CC`, the inhibition is 0% (inactive). With `COC(=O)c1ccccc1S(=O)(=O)N(CCCN1CCOCC1)Cc1cccs1` the figure was 0% (inactive); with `CCC(CCC(=O)Nc1cccc(C(=O)O)c1)C(=O)O` (stereo not given), 2% (inactive); with `O=c1c2ccccc2[nH]c(=S)n1CCN1CCC(=C(c2ccc(F)cc2)c2ccc(F)cc2)CC1`, 4% (inactive). Consider `O=C(O)c1c[nH]c2ccc(S(=O)(=O)N3CCN(c4ccc(F)cc4)CC3)cc2c1=O`, for which the inhibition was 0% (inactive). With `CCc1oc2ccccc2c1C(=O)c1cc(Br)c(O)c(Br)c1` the figure was 0% (inactive). With `CS(=O)(=O)N1CCCC(C(=O)NCc2ccccc2Cl)C1` (stereo not given) the figure was 0% (inactive). As for `CCOc1ccc(CCN2C(=O)C3C4C=CC(C4)C3C2=O)cc1OCC` (stereo not given), the inhibition is 3% (inactive).

For `COc1ccc(-c2nnc(SCC(=O)c3cc(C)n(Cc4cccs4)c3C)o2)cc1`, the inhibition was 0% (inactive).

`CCOc1ccccc1-n1c(SCC(=O)NCc2ccco2)nnc1-c1ccncc1`: the inhibition was 1% (inactive). As for `CCOC(=O)Nc1ccc2c(c1)N(C(=O)CCN1CCOCC1)c1ccccc1S2`, the inhibition is 3% (inactive).

`CCCCCCC1/C(=N/O)CCC1C(=O)OC` (stereo not given): the inhibition is 0% (inactive). With `Cc1cc(C)cc(NC(=O)C2CCCN(S(=O)(=O)c3cnc[nH]3)C2)c1` (stereo not given) the figure was 0% (inactive); with `CN(CCC#N)C(=O)COC(=O)c1ccc(Cl)c(S(N)(=O)=O)c1`, 0% (inactive). With `COc1cccc(C2C(C(=O)c3ccc(C)o3)=C(O)C(=O)N2CCCN(C)C)c1` (stereo not given) the figure was 0% (inactive); with `C=Cn1c(C(=O)O)cc(CC)c1-c1ccccc1`, 9% (inactive); with `Cc1ccccc1N1C(N)=NC(N)=NC1(C)C`, 0% (inactive). With `CC(=O)c1cccc(S(=O)(=O)NCC(c2ccco2)N2CCCCC2)c1` (stereo not given) the figure was 0% (inactive). Regarding `CSc1nnc2n(CCc3ccccc3)c(=O)c3c4c(sc3n12)CCCC4`, the inhibition was 2% (inactive).

Regarding `O=C(CCN1C(=O)c2ccccc2C1=O)N1CCN(C(=O)c2ccccc2)CC1`, the inhibition was 0% (inactive). As to `COc1ccc(OC)c(-c2nnc(SCC(=O)NC3CCCCC3)o2)c1`, the inhibition was 0% (inactive). With `Cn1nc(CC(=O)Nc2ccc(N3CCN(C(=O)OC(C)(C)C)CC3)cc2)c2ccccc2c1=O` the figure was 0% (inactive).
